40 compounds from PubChem BioAssay can be followed below.

One experiment can be described thus: sensitizers of A549 cells to miR-34 induction, primary screen, imaging, A549 dox-inducible miR-34, nuclei and caspase counts (AID 1347080). Note: test concentration not given here. Particulars: A549 miR-34 inducible, Hoechst nuclei count, 48 h; measured here: total cells with miR-34 induction; stronger effect = lower value.
Take `CCCCC[C@H](O)/C=C/[C@H]1[C@H](O)CC(=O)[C@@H]1C/C=C\CCCC(=O)OC`: the cell count is 5670.

With `CCCCCCC(Sc1nc(Cl)cc(NCc2ccc(-c3ccccc3)cc2)n1)C(=O)O` (centres undefined), the cell count amounted to 6140.

Regarding `C[C@@H]1C[C@H]2O[C@@H]2/C=C\C=C\C(=O)Cc2c(Cl)c(O)cc(O)c2C(=O)O1`, the cell count worked out at 2240.

Regarding `CCCCC[C@H](O)/C=C/[C@@H]1[C@H]2C[C@H](CCCCC(=O)O)O[C@H]2C[C@H]1O`, the cell count is 6310.

Take `CC(=O)OCC(=O)[C@@]12N=C(C)O[C@@H]1CC1C3CCC4=CC(=O)C=C[C@]4(C)C3[C@@H](O)C[C@@]12C` (some centres undefined): the cell count turned out to be 6330.

For `N=C(N)SCCC[C@H](N)C(=O)O`, the cell count came to 5850.

On to `CCCCC[C@H](O)/C=C/[C@H]1[C@H](O)CC(=O)[C@@H]1C/C=C\CCCC(=O)OCC(O)CO` (some centres undefined), for which the cell count is 5540.

For the compound `CCCCC/C=C\C=C1\C(=O)CC[C@@H]1C/C=C\CCCC(=O)O`, the cell count was found to be 5640.

Turning to `CCCCCCCCCCCCCCCC(=O)N[C@H](C)CO`, the cell count came to 5780.

For the compound `CCCCCCCC/C=C\CCCCCCCC(=O)Nc1c(C(C)C)cccc1C(C)C`, the cell count is 5690.

As for `O=P(O)(O)OC1[C@@H](O)[C@H](O)C(O)[C@H](O)[C@@H]1O` (some centres undefined), the cell count was 5550.

Turning to `O=C(CCCC[C@@H]1SC[C@@H]2NC(=O)N[C@@H]21)NCCCC[C@H](NC(=O)CCN1C(=O)C=CC1=O)C(=O)O`, the cell count turned out to be 5380.

Regarding `CCCCCCCCCCCCCCCCCCCCCC(=O)NCCO`, the cell count came to 6180.

As for `C[C@@H](C(=O)O)c1ccc(-c2ccccc2)c(F)c1`, the cell count was 6150.

Regarding `CCCCC[C@H](O)/C=C/[C@H]1[C@H](O)CC(=O)[C@@H]1C/C=C\CCCC(=O)NCCO`, the cell count is 6290.

As for `[C-]#[N+]c1cc(-c2ccncc2)c(C)[nH]c1=O`, the cell count was 5870.

Consider `CCCCC[C@H](O)/C=C/[C@@H]1[C@@H](C/C=C\CCCCCC(=O)O)[C@@H](O)C[C@H]1O`, for which the cell count was 5260.

Take `CCCCC/C=C\C/C=C\CCCCCCCC(=O)OCC`: the cell count was 4750.

Consider `CCCCc1ccc(N=CNO)c(C)c1`, for which the cell count amounted to 6020.

Regarding `O=C(O)CCC/C=C\C[C@@H]1[C@@H](/C=C/[C@@H](O)Cc2ccccc2)[C@H](O)C[C@@H]1O`, the cell count was determined as 6070.

`CC(C)(CCCCCCCCCCC(C)(C)CC(=O)O)CC(=O)O`: the cell count came out at 6090.

Consider `CCCCC[C@H](O)/C=C/[C@@H]1[C@H]2CC(CCCCC(=O)O)O[C@H]2C[C@H]1O` (some centres undefined), for which the cell count came to 6700.

With `O=S(=O)(NO)c1ccccc1`, the cell count worked out at 5110.

Turning to `CCCC1([C@@H](O)C/C=C/[C@H]2C(O)CC(=O)[C@@H]2CCCCCCC(=O)OC)CCC1` (some centres undefined), the cell count amounted to 6030.

The experiment is the same for the next values; noted with them: A549 miR-34 inducible, Hoechst nuclei count, 48 h; measured here: total cells without miR-34 induction.
With `N[C@@H](CCC(=O)N[C@@H](CSN=O)C(=O)NCC(=O)O)C(=O)O`, the cell count stood at 5600.

With `CCCCC(C)(C)[C@H](O)/C=C/[C@H]1[C@H](O)CC(=O)[C@@H]1CC(=O)CCCCC(=O)O`, the cell count amounted to 6180.

With `CC(C)=CCC/C(C)=C/CC/C(C)=C/CC[C@]1(C)CCc2cc(O)cc(C)c2O1`, the cell count stood at 5720.

With `CCCCCCCCCC(=O)CC(=O)N[C@H]1CCOC1=O`, the cell count was found to be 6660.

For `CCCCCCCCCCCCCCCCOC[C@H](COP(=O)([O-])OCC[N+](C)(C)C)SC(C)=O`, the cell count amounted to 5130.

`CCCCC[C@@H](O)CC[C@H]1[C@H](O)CC(=O)[C@@H]1CCCCCCC(=O)O`: the cell count came to 5510.

Turning to `CCCCCC/C=C/C=C\CCCCCCCC(=O)O`, the cell count stood at 5920.

On to `CCNC1=N[C@@H]2[C@@H](O)[C@H](O)[C@@H](CO)O[C@@H]2S1`, for which the cell count worked out at 6640.

As to `C[C@@H](O)CCC[C@@H](O)/C=C/[C@@H]1[C@@H](CCCCCCC(=O)O)[C@@H](O)C[C@H]1O`, the cell count was determined as 5940.

In the case of `CCCCCC#CCC#CCC#CCCCCCCC(=O)O`, the cell count is 5910.

`CCCCC(C)(C)[C@H](O)/C=C/[C@H]1CCC(=O)[C@@H]1C/C=C\CCCC(=O)O`: the cell count came to 6450.

For `COc1ccc2c(c1)c(CC(=O)NCCc1ccccc1)c(C)n2C(=O)c1ccc(Cl)cc1`, the cell count stood at 5920.

For the compound `CCCCC/C=C\C/C=C\C/C=C\CCCCCCC(=O)OCC`, the cell count amounted to 6160.

With `O=C(O)CCC/C=C\C[C@@H]1[C@@H](CC[C@@H](O)CCc2cccc(C(F)(F)F)c2)[C@H](O)C[C@@H]1O`, the cell count is 6830.

Turning to `O=Cc1cccc2[nH]ccc12`, the cell count is 5350.

Regarding `CCCCCCCCCCCCC/C=C/[C@@H](O)[C@H](CO)NC(=O)CCCCC`, the cell count amounted to 5910.

In the case of `CCCCC[C@H](O)/C=C/[C@H]1[C@H](O)CC(=O)[C@@H]1C/C=C\CCCC(=O)OC`, the cell count is 6040.

In the case of `CCCCCCC(Sc1nc(Cl)cc(NCc2ccc(-c3ccccc3)cc2)n1)C(=O)O` (centres undefined), the cell count stood at 6180.

`C[C@@H]1C[C@H]2O[C@@H]2/C=C\C=C\C(=O)Cc2c(Cl)c(O)cc(O)c2C(=O)O1`: the cell count came out at 2220.

Regarding `CCCCC[C@H](O)/C=C/[C@@H]1[C@H]2C[C@H](CCCCC(=O)O)O[C@H]2C[C@H]1O`, the cell count was found to be 6310.

Turning to `CC(=O)OCC(=O)[C@@]12N=C(C)O[C@@H]1CC1C3CCC4=CC(=O)C=C[C@]4(C)C3[C@@H](O)C[C@@]12C` (some centres undefined), the cell count was 6910.

As for `N=C(N)SCCC[C@H](N)C(=O)O`, the cell count came to 5970.

On to `CCCCC[C@H](O)/C=C/[C@H]1[C@H](O)CC(=O)[C@@H]1C/C=C\CCCC(=O)OCC(O)CO` (some centres undefined), for which the cell count came out at 5860.

On to `CCCCC/C=C\C=C1\C(=O)CC[C@@H]1C/C=C\CCCC(=O)O`, for which the cell count came out at 6000.

As to `CCCCCCCCCCCCCCCC(=O)N[C@H](C)CO`, the cell count came to 6310.

Turning to `CCCCCCCC/C=C\CCCCCCCC(=O)Nc1c(C(C)C)cccc1C(C)C`, the cell count was determined as 5700.

Take `O=P(O)(O)OC1[C@@H](O)[C@H](O)C(O)[C@H](O)[C@@H]1O` (some centres undefined): the cell count stood at 6010.

With `O=C(CCCC[C@@H]1SC[C@@H]2NC(=O)N[C@@H]21)NCCCC[C@H](NC(=O)CCN1C(=O)C=CC1=O)C(=O)O`, the cell count is 5910.

In the case of `CCCCCCCCCCCCCCCCCCCCCC(=O)NCCO`, the cell count is 5980.

Turning to `C[C@@H](C(=O)O)c1ccc(-c2ccccc2)c(F)c1`, the cell count came out at 6360.

Turning to `CCCCC[C@H](O)/C=C/[C@H]1[C@H](O)CC(=O)[C@@H]1C/C=C\CCCC(=O)NCCO`, the cell count was determined as 5420.

Turning to `[C-]#[N+]c1cc(-c2ccncc2)c(C)[nH]c1=O`, the cell count amounted to 6450.

With `CCCCC[C@H](O)/C=C/[C@@H]1[C@@H](C/C=C\CCCCCC(=O)O)[C@@H](O)C[C@H]1O`, the cell count is 6000.

`CCCCC/C=C\C/C=C\CCCCCCCC(=O)OCC`: the cell count was 5230.

Regarding `CCCCc1ccc(N=CNO)c(C)c1`, the cell count came out at 5950.

On to `O=C(O)CCC/C=C\C[C@@H]1[C@@H](/C=C/[C@@H](O)Cc2ccccc2)[C@H](O)C[C@@H]1O`, for which the cell count came to 6260.

`CC(C)(CCCCCCCCCCC(C)(C)CC(=O)O)CC(=O)O`: the cell count was 6180.

`CCCCC[C@H](O)/C=C/[C@@H]1[C@H]2CC(CCCCC(=O)O)O[C@H]2C[C@H]1O` (some centres undefined): the cell count came to 7150.

Take `O=S(=O)(NO)c1ccccc1`: the cell count amounted to 5060.

Regarding `CCCC1([C@@H](O)C/C=C/[C@H]2C(O)CC(=O)[C@@H]2CCCCCCC(=O)OC)CCC1` (some centres undefined), the cell count was determined as 5910.
